BRCA1 expr up: activators of BRCA1 expression; AID 624202; Potency, µM (top dose mostly 46.1 µM), most hits filed as activators; MCF7-BRCA1-FFLuc reporter, luminescence, 48 h; response scale: scaled: vehicle 0%, 10 µM genistein 100%; actives 1.1% (n = 380,000); note: nearly all actives have a fitted effect of over 80% in size
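48 h compound treatment of MCF7-BRCA1-FFLuc cells (phenol-red free MEM, 37 °C), then 15 min with luciferase substrate and luminescence imaging.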
A549 tox: counter-screen for Nrf2 inhibitors: cytotoxicity in A549 cells; A549 ARE-Fluc cells, CellTiter-Fluor viability, 18-24 h; Potency, µM (top dose mostly 46 µM), hits mostly inhibitors; actives 0.16% (n = 390,000)
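Cytotoxicity counterscreen: CellTiter-Fluor fluorescence was measured in A549 ARE_Fluc cells after 18-24 h of compound exposure in a concentration series. The subsequent BugLite luminescent read reports ARE-luciferase activity.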
Nrf2 ARE act: Nrf2 pathway activation; AREc32 ARE-luciferase reporter (MCF7-derived line), luminescence, 24 h; Potency, µM (series often up to 46.1 µM), actives largely listed as activators; actives 0.31% (n = 410,000); note: nearly all actives have a fitted effect of over 65% in size
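ARE activation measured as luciferase luminescence (Steady-Glo, 30 min RT) in AREc32_Fluc cells after 24 hr compound exposure at 37 deg C, 5% CO2; cells seeded overnight at 1000/well in OPTI-MEM, 5% FBS.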
p53 reactivator: restores transcriptional activity of mutant p53; H1299 p53-A138V BP100-luciferase reporter, luminescence, 24 h; Potency, µM (top dose mostly 92.2 µM), usual class: activators; actives 0.063% (n = 320,000); note: nearly all actives have a fitted effect of over 45% in size
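p53-null H1299 cells stably carrying temperature-sensitive p53-A138V and a BP100-luciferase reporter were pinned with compounds (4-point, 1:5 series) and held 24 hrs at 37 deg C. Luminescence was read 10 min after detection reagent.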
Nrf2 inh: Nrf2 pathway inhibition. Potency, µM (top dose mostly 46 µM), usual class: inhibitors. A549 ARE-Fluc reporter, luciferase luminescence, 18-24 h. actives 2.1% (n = 360,000). AID 504444; note: nearly all actives have a fitted effect of over 60% in size
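Nrf2 function is reported as luminescence of an ARE-controlled luciferase in A549 cells. Compounds were tested at several concentrations, and a CellTiter-Fluor read on the same wells flagged cytotoxicity.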
IL2 activator: activators of IL-2; IL-2 activation reporter assay, cell-based qHTS; stimulated with anti-CD3/CD4/CD28 beads; in transgenic mouse T cells; actives 0.065% (n = 360,000); activation, % (series mostly up to about 46 µM); in the data active = activation above about 50%; inconclusive = mostly about 30% to 49%
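Unstimulated transgenic mouse T cells, 750 per well, received compound and, after 60 minutes, anti-CD3/anti-CD4 bead plus anti-CD28 stimulation. EGFP and DsRed were quantified after 18 hours.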
Of the large screens only hits and unclear results are named; the others gave an inactive call. The list is not random: actives were taken first. Their share in the collection is about 3.2%. Unless noted, calls come from the whole dose curve; as a rule, active = well fitted curve in the direction sought with a large enough effect; inconclusive = small, poorly fitted or top-dose-only effect, or another doubt; inactive = no such curve, though single readings can be large; an effect the other way counts as inactive or inconclusive.

CSc1ccccc1OCc1cc(C(=O)N2CCc3c(Cl)cccc3C2)no1	Nrf2 inh 9.2µM
Cc1ccc(S(=O)(=O)N2CCN(Cc3cc(Br)ccc3O)CC2)cc1	Nrf2 inh inconclusive (no result: BRCA1 expr up, p53 reactivator, IL2 activator)
COc1cc(/C=C2\CC/C(=C\c3cc(OC)c(O)c(OC)c3)C2=O)cc(OC)c1O	A549 tox inconclusive, Nrf2 inh 16.4µM
O=C(/C=C/c1ccc(F)cc1)NC(=S)Nc1ccccc1O	BRCA1 expr up 13µM, Nrf2 inh inconclusive
COc1cc(NC(=O)COC(=O)c2[nH]c(C)c(C(C)=O)c2C)cc(OC)c1	Nrf2 inh 13µM
COc1ccc2c(c1)CC/C(=C/c1ccco1)C2=O	BRCA1 expr up 3.55µM, Nrf2 ARE act inconclusive, p53 reactivator inconclusive, Nrf2 inh inconclusive
O=C(NCCC1=CCCCC1)c1cnc2n(c1=O)CCS2	BRCA1 expr up 8.9µM, p53 reactivator inconclusive
CC(=O)N(C)c1ccc(N=NC2C(=O)N(C(N)=S)N=C2C)cc1 (stereo unspecified)	BRCA1 expr up 4µM (no result: p53 reactivator)
COc1ccc(C(C(=O)NC2CCCCC2)N(C(=O)Cc2c[nH]c3ccccc23)c2ccccc2C)cc1OC (stereo unspecified)	A549 tox inconclusive, Nrf2 inh inconclusive
O=C(Nc1ccccn1)c1ccc([N+](=O)[O-])cc1Cl	none
O=c1c2ccccc2c(C=NCc2ccccn2)c(O)n1-c1ccccc1	none
Cc1cc(C)c(NC(=O)CSc2ncc(S(=O)(=O)c3ccc(C(C)(C)C)cc3)c(=O)[nH]2)c(C)c1	none (no result: p53 reactivator, IL2 activator)
Cc1nn2c(-c3ccccc3)ccnc2c1-c1ccccc1	BRCA1 expr up 7.1µM, p53 reactivator inconclusive
CCC(=O)Nc1nc(C)c(-c2csc(Nc3cccc(O)c3)n2)s1	p53 reactivator 28µM
O=C(COC(=O)c1ccc(O)cc1)Nc1ccc2c(c1)OCCO2	BRCA1 expr up inconclusive, p53 reactivator inconclusive, Nrf2 inh inconclusive
CCOc1ccc(CNc2ccc3c(c2)nc(C)n3C)cc1	BRCA1 expr up 11µM (no result: Nrf2 inh)
Cc1nc(C(C)NC(=O)c2cc(COc3ccc(C)c(C)c3)on2)c(C)s1 (stereo unspecified)	BRCA1 expr up 5.6µM, p53 reactivator inconclusive
CCOC(=O)N1CCc2c(sc3c2c(=O)n(CCc2ccccc2)c(=O)n3Cc2c(F)cccc2Cl)C1	none (no result: BRCA1 expr up, p53 reactivator, IL2 activator)
CCOC(=O)c1[nH]c(C)c(C(=O)OCC(=O)NC(=O)NC(C)(C)C)c1C	none (no result: A549 tox)
O=C1CC(C(=O)Nc2ccc(Br)cc2)S/C(=N\N=C\c2ccco2)N1 (stereo unspecified)	Nrf2 ARE act 6.3µM
CCOc1ccc(NC(=O)C2CCCN(c3nn4cc(-c5ccc(OC)cc5)nc4s3)C2)cc1 (stereo unspecified)	Nrf2 inh 7.3µM (no result: BRCA1 expr up, p53 reactivator, IL2 activator)
Cc1ccc(N=C2NC(=O)/C(=C/c3cn(C)c4ccccc34)S2)cc1C	Nrf2 inh 23µM
COc1cc(/C=C2\CCc3ccccc3C2=O)cc(OC)c1OC	Nrf2 ARE act inconclusive
Cn1c(=O)n(C)c2cc([N+](=O)[O-])c(N3CCN(S(=O)(=O)c4ccc(C(C)(C)C)cc4)CC3)cc21	Nrf2 inh inconclusive
Cc1ccccc1OCC(=O)Nc1ccc2c(c1)C(=O)c1ccccc1C2=O	BRCA1 expr up 5µM, A549 tox inconclusive, Nrf2 inh 15µM
COCCN1C(=O)/C(=C/c2ccc(OCc3ccc(C(=O)O)cc3)c(OC)c2)SC1=Nc1ccccc1	A549 tox 21µM, Nrf2 inh inconclusive
O=C(c1cc2nc(-c3ccccc3)cc(-c3ccccc3)n2n1)N1CCN(C(=O)c2ccco2)CC1	Nrf2 inh 23µM
Cc1c(C)c2ccc(OCC(=O)c3ccccc3)cc2oc1=O	BRCA1 expr up 6.31µM
COc1cc(OC)c(NC(=O)Cn2cnc3nc4c(cc3c2=O)CCCC4)cc1Cl	none (no result: BRCA1 expr up, p53 reactivator, Nrf2 inh, IL2 activator)
CCOC(=O)c1sc2cccc(F)c2c1S(=O)(=O)NCc1ccccc1Cl	Nrf2 ARE act inconclusive (no result: BRCA1 expr up, p53 reactivator, IL2 activator)
COc1ccc(OC)c(-n2nnnc2SCC(=O)Nc2ccc(C(=O)N3CCCCC3)cc2)c1	Nrf2 inh 18µM
CC(=O)OCC(NC(=O)C(CCCCNC(=O)OCc1ccccc1)NC(=O)OC(C)(C)C)C1OC(n2cc(F)c(=O)[nH]c2=O)C(OC(C)=O)C1OC(C)=O (stereo unspecified)	none (no result: BRCA1 expr up, Nrf2 ARE act, p53 reactivator, IL2 activator)
O=C(CCC1N=C2c3ccccc3N=C(SCc3ccccc3Cl)N2C1=O)NCc1ccco1 (stereo unspecified)	A549 tox inconclusive, Nrf2 inh 18µM
CN(C)/C=C/C(=O)c1cnc(-c2ccccc2Cl)s1	BRCA1 expr up 6.3µM, Nrf2 inh inconclusive
Cc1cccc(NC(=O)Cn2nc(C)c3nn(-c4ccc(Cl)cc4)c(C)c3c2=O)c1C	none (no result: BRCA1 expr up, p53 reactivator, Nrf2 inh, IL2 activator)
Clc1ccccc1CSc1ncn(-c2ccccc2)n1	p53 reactivator inconclusive, Nrf2 inh inconclusive
Cc1ccc(Cl)cc1Nc1nc2ccccc2n2c(C)nnc12	none (no result: BRCA1 expr up, p53 reactivator, IL2 activator)
Cc1ccc(NC(=O)CSc2ncnc3ccccc23)cc1S(=O)(=O)N1CCCCC1	A549 tox inconclusive, Nrf2 inh 15µM
Cc1cc([N+](=O)[O-])ccc1NC(=O)c1cc2ccccc2o1	BRCA1 expr up 7.9µM, Nrf2 inh inconclusive (no result: p53 reactivator)
Cc1cc(C)c(NC(=O)C(C)n2c(=O)cc(-c3ccccc3)c3c(C)nn(C)c32)c(C)c1 (stereo unspecified)	none (no result: BRCA1 expr up, p53 reactivator, IL2 activator)
Cc1ccc(-c2nn3c(C)nnc3s2)cc1NCc1c(F)cccc1Cl	none
Cn1cccc1/C=C1\SC(=Nc2ccccc2)NC1=O	A549 tox inconclusive, p53 reactivator inconclusive
Nc1ccc(C#Cc2ccc3c(=O)c4ccccc4oc3c2)cc1	BRCA1 expr up 10µM, Nrf2 inh 10µM
COc1ccc(S(=O)(=O)N2CCCCC2)cc1NC(=O)c1[nH]c(C)c(C(C)=O)c1C	Nrf2 inh 18µM
O=C(NCCCc1ccccc1)c1cnc2n(c1=O)CCS2	BRCA1 expr up 6.3µM, p53 reactivator inconclusive (no result: Nrf2 inh)
Cn1c(=O)n(C)c2cc([N+](=O)[O-])c(N3CCN(C(=O)c4ccc(Cl)cc4)CC3)cc21	Nrf2 inh inconclusive
CCc1ccc(CNC(=O)Cn2ccc3cc(S(=O)(=O)N4CCCCCC4)ccc32)cc1	none (no result: BRCA1 expr up, p53 reactivator, IL2 activator)
S=C(NCCCc1cnc[nH]1)NCCN(Cc1ccc(Cl)c(Cl)c1)c1ccc(Br)cn1	none (no result: BRCA1 expr up, Nrf2 ARE act, p53 reactivator, IL2 activator)
Cc1ccc(NC(=O)Cn2c(=O)cnc3ccccc32)cc1S(=O)(=O)N1CCCCC1	Nrf2 inh 13µM
Nc1ccc(-c2nc3ncccc3o2)c(O)c1	BRCA1 expr up 5µM, Nrf2 ARE act inconclusive
O=C(NCc1ccc(Cl)cc1)C1CCN(S(=O)(=O)Cc2ccccc2)CC1	none (no result: BRCA1 expr up, p53 reactivator, IL2 activator)
CCOc1ccc(N(CC)S(=O)(=O)N2CCCC(C(=O)NCCc3ccc(OC)cc3)C2)cc1 (stereo unspecified)	Nrf2 inh inconclusive (no result: BRCA1 expr up, p53 reactivator, IL2 activator)
CCOc1ccc(Nc2cc(C)c3ccccc3n2)cc1	BRCA1 expr up 10µM
COc1ccc(OC)c(NC(=O)c2ccc(-c3csc(C)n3)cc2)c1	none
COc1cccc(Cn2cccc(NC(=O)Nc3ccccc3C)c2=O)c1	Nrf2 inh inconclusive
Cc1cc([N+](=O)[O-])ccc1NCc1ccccc1[N+](=O)[O-]	none

From PubChem
